TcdB inh: blocks C. difficile toxin B glycohydrolase activity | inhibition, % at 9.99 µM | P18177 | 350,000 tested, 0.24% active | TcdB glycohydrolase enzymatic assay, plate reader | AID 652162; in the data active = inhibition above about 10%
BioA inh: BioA (M. tuberculosis) enzyme inhibition; purified M. tuberculosis BioA enzyme, plate reader; inhibition, % at 9.99 µM; 360,000 tested, 0.096% active; AID 602481; in the data active = inhibition above about 40%; inconclusive = no clear call, values can overlap the other calls
PrP 5UTR inh: inhibition of PrP 5' UTR reporter expression. cell-based PrP 5' UTR mRNA reporter, plate reader. inhibition, % (test concentration not listed). 340,000 tested, 0.35% active; in the data active = inhibition above about 52%; note: 0 = median of the neutral control wells
Y pestis TopoI: inhibitors of Yersinia pestis topoisomerase I; Y. pestis Topo-I cleavage product accumulation, plate reader; activity, % at 10 µM; 360,000 tested, 0.064% active; in the data active = activity above about 50%, passing the limit was not always enough; inconclusive = no clear call, values can overlap the other calls
PrP UTR cherry: prion 5' UTR mRNA inhibition, cherry-pick retest; shares compounds with PrP 5UTR inh; cell-based prion protein 5' UTR reporter, plate reader; inhibition, % at 2.5 µM; 1,100 tested, 48% active; in the data active = inhibition above about 54%; inconclusive = no clear call, values can overlap the other calls
* = called active by the depositor. The list is not random: actives were taken first. Their share in the collection is about 0.53%.

O=C(Nc1ccc(OCc2ccccc2)cc1)c1cccnc1 was read as BioA inh 8, PrP 5UTR inh -42 and Y pestis TopoI 2.
Screening O=C(NCC1CCCCC1)[C@@H]1[C@@H](CO)[C@@H]2Cn3c(cccc3=O)[C@H]1N2C(=O)c1ccncc1 returned TcdB inh 0 and BioA inh -1.
Screening CCCCn1c(-c2ccccc2)nc2c(=O)n(C)c(=O)[nH]c21 returned BioA inh -2, PrP 5UTR inh 78*, Y pestis TopoI 3 and PrP UTR cherry 5.
C=CCN=c1scc(C)n1/N=C/c1ccc(O)c(O)c1 was read as TcdB inh 15*, PrP 5UTR inh -27 and Y pestis TopoI -4.
O=C(NCc1ccco1)c1ccc2c(c1)N(Cc1ccccc1)C(=O)CS2=O (configuration not stated) was read as TcdB inh 1, BioA inh 1, PrP 5UTR inh 61*, Y pestis TopoI 3 and PrP UTR cherry 15.
Screening CO[C@H]1CN(C)C(=O)c2ccc(NC(=O)Nc3cccc(F)c3)cc2OC[C@@H](C)N(C(C)=O)C[C@H]1C returned TcdB inh 0 and BioA inh 4.
O=C(C[C@@H]1CC[C@H]2[C@@H](COC[C@@H](O)CN2C(=O)c2ccncc2)O1)NC1CCC1 was read as TcdB inh 0 and BioA inh -2.
For CC1OC(OC2C=C3CCC4C(CCC5(C)C(c6ccc(=O)oc6)CCC45O)C3(C)CC2)C(O)C(OC2OC(CO)C(O)C(O)C2O)C1O (configuration not stated) the results were TcdB inh 0, PrP 5UTR inh 93*, Y pestis TopoI 12 and PrP UTR cherry 92*.
Screening NC(CO)c1cn([C@@H](CCC(=O)O)C(=O)N2CCNCC2)nn1 (some centres not stated) returned TcdB inh 1, BioA inh -1, PrP 5UTR inh -11 and Y pestis TopoI 10.
Screening COc1ccc(S(=O)(=O)N(C)C[C@@H]2Oc3ccc(NC(=O)Cn4cnnn4)cc3C(=O)N([C@H](C)CO)C[C@H]2C)cc1 returned TcdB inh -6 and BioA inh 6.
Screening CCNC(=O)CC1C(=O)N(CC)C(=S)N1NC(=O)c1cccnc1 (configuration not stated) returned TcdB inh 2, BioA inh -1, PrP 5UTR inh 80*, Y pestis TopoI 11 and PrP UTR cherry -8.
`C[C@H]1CN([C@@H](C)CO)C(=O)c2cc(-c3cccnc3)cnc2O[C@@H]1CN(C)C(=O)NC1CCCC1` gave TcdB inh 0 and BioA inh 0.
For CC(=O)Nc1ccc(OC(=O)N(C)C)cc1 the results were PrP 5UTR inh -26 and Y pestis TopoI 6.
Screening COc1cc(C(=O)N2CCN(c3ccccc3)CC2)c2ccccc2n1 returned TcdB inh 2, BioA inh -1, PrP 5UTR inh 75*, Y pestis TopoI 30 and PrP UTR cherry 88*.
Nc1ncnc2c(C3OC(CO)C(O)C3O)scc12 (configuration not stated) was read as TcdB inh 0, PrP 5UTR inh 58*, Y pestis TopoI 9 and PrP UTR cherry 82*.
C/C(=N\N=C(/N)SC1CC(=O)N(c2ccccc2)C1=O)c1cccs1 (configuration not stated) was read as BioA inh 2, PrP 5UTR inh -21 and Y pestis TopoI 5.
For CCOc1ccc(OCC(=O)Nc2nccs2)cc1 the results were PrP 5UTR inh 58*, Y pestis TopoI 10 and PrP UTR cherry 37.
Cc1ccc(C(=O)Nc2ccc3ncccc3c2)cc1 was read as TcdB inh 0, PrP 5UTR inh 56*, Y pestis TopoI -7 and PrP UTR cherry 31.
Screening N/C(=N\OC(=O)c1ccc2ccccc2c1)c1ccncc1 returned TcdB inh 0, BioA inh 1, PrP 5UTR inh -22 and Y pestis TopoI -1.

Bioassay records: PubChem BioAssay, Broad Institute
